From the supplement of paper PMC10037445 come the findings set out here.

The structures appear in SMILES notation. “And” between values parts separate entries of the source, which are not always exact repeats. Identical values can stand only once. Whole data set: some 2,900 compounds, median “NF-kB SEAP reporter activity, fold change vs agonist alone” near 0.99, cut for the highest 2% near 2.6. The list comes from a sample in which the highest values are over-represented; it also holds similar structures and randomly drawn compounds.

Assay [1] deals with RAW-Dual. The experiment in a line: NF-kB SEAP reporter activity, fold change vs agonist alone; cytotoxicity flag (confluency mask): cytotoxic (confluency <70% of control); higher = enhanced NF-kB activity. In outline:
(§1)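 After 50 nL of library stock was delivered by pin tool to RAW-Dual macrophages (50,000 cells/well, DMEM, 384-well plates), a PRR agonist was added 1 h later and the plates were kept at 37 °C, 5% CO2. Twenty hours later, IRF was read from supernatant by QuantiLuc luminescence and NF-κB by QuantiBlue absorbance at 620 nm. Reporter activity is stated as fold change over agonist-alone wells. Wells with IncuCyte confluency under 70% of agonist controls in both mask sets were counted as cytotoxic.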

Assay [2] relates to RAW-Dual. In words: NF-kB SEAP reporter activity, fold change vs agonist alone; higher = enhanced NF-kB activity. In outline: as §1
Assay [3] concerns RAW-Dual. In words: NF-kB SEAP reporter activity, fold change vs agonist alone; cytotoxicity flag (confluency mask): not cytotoxic; higher = enhanced NF-kB activity. In outline:
as §1

[4] abbreviates: agonist: ODN 1826 (TLR9) 0.5 ug/mL.
Setting [5] is: agonist: Pam2CSK4 (TLR2/6) 0.1 ug/mL.
Where [6] appears, read: agonist: Pam3CSK4 (TLR2/1) 0.1 ug/mL.
The mark [7] stands for this setting: library stock concentration (final ~1000-fold dilution): 10 mM, cytotoxicity flag (confluency mask): cytotoxic (confluency <70% of control), agonist: Imiquimod (TLR7) […].
[8] abbreviates: library stock concentration (final ~1000-fold dilution): 10 mM, cytotoxicity flag (confluency mask): cytotoxic (confluency <70% of control), agonist: MPLA (TLR4) […].
The mark [9] stands for this setting: library stock concentration (final ~1000-fold dilution): 10 mM, cytotoxicity flag (confluency mask): not cytotoxic, agonist: Imiquimod (TLR7) […].
[10] abbreviates: library stock concentration (final ~1000-fold dilution): 10 mM, cytotoxicity flag (confluency mask): not cytotoxic, agonist: MPLA (TLR4) […].
[11] abbreviates: library stock concentration (final ~1000-fold dilution): 1 mM, cytotoxicity flag (confluency mask): not cytotoxic, agonist: Imiquimod (TLR7) […].
The mark [12] stands for this setting: library stock concentration (final ~1000-fold dilution): 1 mM, cytotoxicity flag (confluency mask): not cytotoxic, agonist: MPLA (TLR4) […].

Consider `Cl.Cl.OCCN1CCN(CC/C=C2/c3ccccc3Sc3ccc(C(F)(F)F)cc32)CC1` (library stock concentration (final ~1000-fold dilution): 10 mM), for which the “NF-kB SEAP reporter activity” value in the assay on RAW-Dual [1] (agonist: LPS (TLR4) 0.1 ug/mL) stood at 0.443; with RAW-Dual [1] (setting [4]), 0.412; in the assay on RAW-Dual [1] (setting [5]), 0.431; in the assay with RAW-Dual [1] (setting [6]) it was 0.63.
For `Cl.Cl.OCCN1CCN(CC/C=C2/c3ccccc3Sc3ccc(C(F)(F)F)cc32)CC1`, the results for the “NF-kB SEAP reporter activity” value in the assay with RAW-Dual [2] (setting [7]) and with RAW-Dual [2] (setting [8]) were 1.58 and 0.876, respectively.
On to `CC(=O)OC12COC1CC(O)C1(C)C(=O)C(O)C3=C(C)C(OC(=O)C(O)C(NC(=O)OC(C)(C)C)c4ccccc4)CC(O)(C(OC(=O)c4ccccc4)C21)C3(C)C` (stereo not drawn) (library stock concentration (final ~1000-fold dilution): 10 mM), for which the “NF-kB SEAP reporter activity” value in the assay on RAW-Dual [3] (agonist: LPS (TLR4) 0.1 ug/mL) was 1.2; in the assay with RAW-Dual [3] (setting [4]), 0.995; with RAW-Dual [3] (setting [5]), 1.02; in the assay with RAW-Dual [3] (setting [6]), 0.841.
`CC(=O)OC12COC1CC(O)C1(C)C(=O)C(O)C3=C(C)C(OC(=O)C(O)C(NC(=O)OC(C)(C)C)c4ccccc4)CC(O)(C(OC(=O)c4ccccc4)C21)C3(C)C` (stereo not drawn): the results for the “NF-kB SEAP reporter activity” value in the assay with RAW-Dual [2] (setting [9]) and in the assay on RAW-Dual [2] (setting [10]) were 1.14 and 1.24, respectively.
The corresponding values for `CC(C(O)c1ccc(O)cc1)N1CCC(Cc2ccccc2)CC1.CC(C(O)c1ccc(O)cc1)N1CCC(Cc2ccccc2)CC1.O=C(O)C(O)C(O)C(=O)O` (stereo not drawn) are 1.14 and 0.926.
For the compound `CC(C(O)c1ccc(O)cc1)N1CCC(Cc2ccccc2)CC1.CC(C(O)c1ccc(O)cc1)N1CCC(Cc2ccccc2)CC1.O=C(O)C(O)C(O)C(=O)O` (stereo not drawn) (library stock concentration (final ~1000-fold dilution): 10 mM), the “NF-kB SEAP reporter activity” value in the assay with RAW-Dual [3] (agonist: LPS (TLR4) 0.1 ug/mL) turned out to be 1.19; in the assay with RAW-Dual [3] (setting [4]), 0.64; in the assay with RAW-Dual [3] (setting [5]) it was 1.04; with RAW-Dual [3] (setting [6]) it was 0.922.
`Cn1c(=O)cc(N2CCCC(N)C2)n(Cc2ccccc2C#N)c1=O` (stereo not drawn) (library stock concentration (final ~1000-fold dilution): 10 mM): the “NF-kB SEAP reporter activity” value with RAW-Dual [3] (agonist: LPS (TLR4) 0.1 ug/mL) was 1.04 and 1.31; with RAW-Dual [3] (setting [4]), 0.953 and 1.01; with RAW-Dual [3] (setting [5]), 1.16 and 1.1; in the assay with RAW-Dual [3] (setting [6]), 0.92 and 1.24.
In the case of `Cn1c(=O)cc(N2CCCC(N)C2)n(Cc2ccccc2C#N)c1=O` (stereo not drawn), in the assay on RAW-Dual [2] (setting [9]), the “NF-kB SEAP reporter activity” value was determined as 1.08.
As to `O=C(Nc1ccccc1C(=O)NC1CCCCNC1=O)c1cc2ccccc2s1` (stereo not drawn) (library stock concentration (final ~1000-fold dilution): 10 mM), the “NF-kB SEAP reporter activity” value in the assay on RAW-Dual [3] (agonist: LPS (TLR4) 0.1 ug/mL) amounted to 2.62; with RAW-Dual [3] (setting [4]), 1.04; in the assay on RAW-Dual [3] (setting [5]), 1.1; in the assay with RAW-Dual [3] (setting [6]) it was 1.47.
Turning to `O=C(Nc1ccccc1C(=O)NC1CCCCNC1=O)c1cc2ccccc2s1` (stereo not drawn), the “NF-kB SEAP reporter activity” value in the assay on RAW-Dual [2] (setting [9]) came out at 1.06; in the assay with RAW-Dual [2] (setting [10]) it was 1.16.
Regarding `CC12CC(O)C3CC1(OC1OC(CO)C(O)C(O)C1O)C3(COC(=O)c1ccccc1)C(=O)O2` (stereo not drawn) (library stock concentration (final ~1000-fold dilution): 10 mM), the “NF-kB SEAP reporter activity” value with RAW-Dual [3] (agonist: LPS (TLR4) 0.1 ug/mL) was 1.33; in the assay with RAW-Dual [3] (setting [4]), 0.943; in the assay with RAW-Dual [3] (setting [5]), 1.11; in the assay with RAW-Dual [3] (setting [6]) it was 1.16.
Consider `CC12CC(O)C3CC1(OC1OC(CO)C(O)C(O)C1O)C3(COC(=O)c1ccccc1)C(=O)O2` (stereo not drawn), for which the results for the “NF-kB SEAP reporter activity” value with RAW-Dual [2] (setting [9]) and in the assay with RAW-Dual [2] (setting [10]) were 0.925 and 1.04, respectively.
`CN(c1ncccc1CNc1nc(Nc2ccc3c(c2)CC(=O)N3)ncc1C(F)(F)F)S(C)(=O)=O.Cl` (library stock concentration (final ~1000-fold dilution): 10 mM): the “NF-kB SEAP reporter activity” value in the assay with RAW-Dual [1] (agonist: LPS (TLR4) 0.1 ug/mL) is 0.194; in the assay on RAW-Dual [1] (setting [4]), 0.29; in the assay on RAW-Dual [1] (setting [5]), 0.0618; with RAW-Dual [1] (setting [6]), 0.135.
For the compound `CN(c1ncccc1CNc1nc(Nc2ccc3c(c2)CC(=O)N3)ncc1C(F)(F)F)S(C)(=O)=O.Cl`, the “NF-kB SEAP reporter activity” value in the assay on RAW-Dual [2] (setting [7]) is 0.169; with RAW-Dual [2] (setting [8]) it was 0.247.
On to `CC1OC(OC2C(CO)OC(OC3C(CO)OC(O)C(O)C3O)C(O)C2O)C(O)C(O)C1NC1C=C(CO)C(O)C(O)C1O` (stereo not drawn) (library stock concentration (final ~1000-fold dilution): 10 mM), for which the “NF-kB SEAP reporter activity” value was determined as 1.19 with RAW-Dual [3] (agonist: LPS (TLR4) 0.1 ug/mL), 1.03 in the assay with RAW-Dual [3] (setting [4]), 1.02 in the assay with RAW-Dual [3] (setting [5]) and 1.06 with RAW-Dual [3] (setting [6]).
As to `CC1OC(OC2C(CO)OC(OC3C(CO)OC(O)C(O)C3O)C(O)C2O)C(O)C(O)C1NC1C=C(CO)C(O)C(O)C1O` (stereo not drawn), the “NF-kB SEAP reporter activity” value with RAW-Dual [2] (setting [9]) worked out at 0.983; in the assay with RAW-Dual [2] (setting [10]) it was 0.951.
For `Nc1nc2cc(-c3ccc4ncc(C(=O)N5CCOCC5)n4c3)ccc2o1` (library stock concentration (final ~1000-fold dilution): 10 mM), the “NF-kB SEAP reporter activity” value turned out to be 0.841 with RAW-Dual [3] (agonist: LPS (TLR4) 0.1 ug/mL), 1.02 with RAW-Dual [3] (setting [4]), 0.774 in the assay on RAW-Dual [3] (setting [5]) and 0.811 in the assay with RAW-Dual [3] (setting [6]).
In the case of `CCOC(=O)c1cnc2ccc(-c3cncc(NS(=O)(=O)c4ccccc4)c3)cn12` (library stock concentration (final ~1000-fold dilution): 10 mM), the “NF-kB SEAP reporter activity” value in the assay with RAW-Dual [1] (agonist: LPS (TLR4) 0.1 ug/mL) was found to be 7.43; in the assay on RAW-Dual [1] (setting [4]), 2.4; with RAW-Dual [1] (setting [5]) it was 1.68; in the assay with RAW-Dual [1] (setting [6]), 3.96.
In the case of `CCOC(=O)c1cnc2ccc(-c3cncc(NS(=O)(=O)c4ccccc4)c3)cn12`, the “NF-kB SEAP reporter activity” value in the assay on RAW-Dual [2] (setting [7]) worked out at 1.31; with RAW-Dual [2] (setting [8]), 2.94.
Turning to `Nc1nc2cc(-c3ccc4ncc(C(=O)N5CCOCC5)n4c3)ccc2o1`, the “NF-kB SEAP reporter activity” value with RAW-Dual [2] (setting [9]) and with RAW-Dual [2] (setting [10]) was 1.09 each time.
As for `Cn1c(-c2ccccc2C(F)(F)F)nnc1C12CCC(c3noc(C4CC(F)(F)C4)n3)(CC1)CC2` (library stock concentration (final ~1000-fold dilution): 10 mM), the “NF-kB SEAP reporter activity” value in the assay on RAW-Dual [3] (agonist: LPS (TLR4) 0.1 ug/mL) is 1.22; in the assay with RAW-Dual [3] (setting [4]) it was 0.41; with RAW-Dual [3] (setting [5]), 0.827; in the assay on RAW-Dual [3] (setting [6]), 1.16.
Regarding `Cn1c(-c2ccccc2C(F)(F)F)nnc1C12CCC(c3noc(C4CC(F)(F)C4)n3)(CC1)CC2`, the “NF-kB SEAP reporter activity” value is 0.868 in the assay with RAW-Dual [2] (setting [9]) and 1.3 with RAW-Dual [2] (setting [10]).
Consider `CCCCCCOC(=O)c1cc(=O)c(O)c2c(O)c(O)c(OC)cc2c1` (library stock concentration (final ~1000-fold dilution): 1 mM), for which the “NF-kB SEAP reporter activity” value in the assay with RAW-Dual [3] (agonist: LPS (TLR4) 0.1 ug/mL) stood at 1.14; in the assay with RAW-Dual [3] (setting [4]), 0.931; with RAW-Dual [3] (setting [5]), 0.872; with RAW-Dual [3] (setting [6]), 0.85.
For `CCCCCCOC(=O)c1cc(=O)c(O)c2c(O)c(O)c(OC)cc2c1`, the “NF-kB SEAP reporter activity” value in the assay with RAW-Dual [2] (setting [11]) stood at 1.03; with RAW-Dual [2] (setting [12]) it was 1.23.
The corresponding values for `CCCN(CCC)C(=O)C1=Cc2ccc(-c3ccc(C(=O)N4CCCC4)cc3)cc2N=C(N)C1` are 1.22 and 1.82.
